Bioassay records as filed in PubChem BioAssay.
Shown are actives, neighbours in structure and some others; about 19% of the full set was active somewhere.
HT1080NT lethal – qHTS for induction of synthetic lethality in tumor cells producing 2HG: qHTS for the HT-1080-NT fibrosarcoma cell line. HT-1080-NT fibrosarcoma viability, CellTiter-Glo ATP luminescence, 48 h. Potency, µM (doses to about 46.1 µM), inactives show top-dose activity, negative = less viability, usual class: cytotoxic. 360,000 compounds, 1.6% hits;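 note: NT is the 2HG producing partner of a matched IDH1 knockdown line; potency is the fitted concentration of half-maximal effect; 0% = DMSO-treated cells and -100% = media-only wells without cells; nearly all actives have a fitted effect of over 55% in size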
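HT-1080-NT fibrosarcoma cells (2HG-overproducing), 750 cells/well in RPMI with 5% FBS, dosed after 2 h and incubated 48 h at 37C. CellTiter-Glo luminescence normalized to DMSO and no-cell wells; concentration-response curves fitted and classed.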
TDP1 cell CPT – qHTS for Inhibitors of human tyrosyl-DNA phosphodiesterase 1 (TDP1): qHTS in cells in presence of CPT; chicken DT40 Tdp1-/-;hTDP1 cells + 20 nM CPT, ATP luminescence, 48 h; Potency, µM (highest dose often 46.2 µM), for the others: at the highest dose activity change, negative = growth inhibition, hits mostly inhibitors; 420,000 compounds, 12% hits; AID 686979, 2013; note: potency is the fitted concentration of half-maximal effect; nearly all actives have a fitted effect of over 55% in size
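Chicken DT40 Tdp1-/- cells complemented with human TDP1, 400 cells/well, exposed to compounds plus 20 nM camptothecin for at least 48 h at 37 C; viability read as ATP content by CellTiter-Glo luminescence.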
HT1080 IDH1KD tx – qHTS for induction of synthetic lethality in tumor cells producing 2HG: qHTS for the HT-1080-IDH1KD cell line; HT-1080 IDH1 knockdown viability, ATP luminescence, 48 h; Potency, µM (top dose mostly 46.1 µM), without a hit: at the highest dose activity, negative = toxicity, hits mostly cytotoxic; 360,000 compounds, 2% hits; AID 686971, 2013;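 note: potency is the fitted concentration of half-maximal effect; 0% = DMSO wells and -100% = cell-free medium wells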
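% activity derives from luminescence (CellTiter-Glo), normalised to DMSO and no-cell wells. HT-1080-IDH1KD cells, 750/well, had 48 h compound exposure at 37 °C.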
DT40 TDP1 no CPT – qHTS for Inhibitors of human tyrosyl-DNA phosphodiesterase 1 (TDP1): qHTS in cells in absence of CPT. DT40 Tdp1-/- hTDP1 cells, no CPT, ATP luminescence, 48 h. Potency, µM (series often up to 46.2 µM), without a hit: at the top dose activity change, negative = growth inhibition, most hits filed as inhibitors. 420,000 compounds, 15% hits; note: potency is the fitted concentration of half-maximal effect; nearly all actives have a fitted effect of over 55% in size
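Seeded 400 DT40-hTDP1 cells/well (vehicle DMSO, no 20 nM CPT); pinned compounds; ≥48 hr at 37 °C; CellTiter-Glo luminescence as viability measure.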
IL1B secr inh – qHTS for Inhibitors of Inflammasome Signaling: IL-1-beta AlphaLISA Primary Screen; THP-1 LPS/ATP IL-1B secretion, AlphaLISA, 16 h; hits give low values; activity change, % at 57.5 µM; 360,000 compounds, 4.7% hits; in the data active = activity change below about -50%; inconclusive = mostly about -30% to -49%
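THP-1 cells pretreated 1 hr with compounds (up to 57.5 uM final), then stimulated with LPS (250 ng/mL final) plus ATP (1.25 mM final); secreted IL-1B measured by AlphaLISA after 16 hr, decreased signal indicating inhibition.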
Numbers without * were called inactive; ? = inconclusive; · = not tested or not shown; [ ] = another dose, or the depositor's remark. Unless noted, calls come from the whole dose curve; as a rule, active = well fitted curve in the direction sought with a large enough effect; inconclusive = small, poorly fitted or top-dose-only effect, or another doubt; inactive = no such curve, though single readings can be large; an effect the other way counts as inactive or inconclusive. Unless noted, % is set by controls: 0 for no effect and ±100 for the full control effect.

SMILES | HT1080NT lethal | TDP1 cell CPT | HT1080 IDH1KD tx | DT40 TDP1 no CPT | IL1B secr inh
Cc1c(C(=O)Nc2c3c(nn2C(C)(C)C)CS(=O)(=O)C3)cccc1[N+](=O)[O-] | 6% | ? | 1% | ? | -21
CC1C=CC=CC=CC=CC=CC=CC=CC(OC2OC(C)C(O)C(N)C2O)CC2OC(O)(CC(O)CC(O)C(O)CCC(O)CC(O)CC(=O)OC(C)C(C)C1O)CC(O)C2C(=O)O (stereo not drawn) | 4.6µM* | 4.6µM* | 9.2µM* | 3.3µM* | 63
Cc1cc(C)c(NC(=O)CSCc2c(C)noc2C)c(Cl)c1 | -11% | -18% | 2% | -25% | ?
Cc1cc(C(=O)N2CC=C(c3ccccc3)CC2)c2ccccc2n1 | ? | 0.58µM* | 1.6µM* | 0.92µM* | -3
C=CC(=O)N1C/C(=C/c2ccc(F)cc2)C(=O)/C(=C\c2ccc(F)cc2)C1 | ? | 0.82µM* | 2.9µM* | -104% | -84*
CC(=O)c1ccc(N2CCN(C(=O)CCS(=O)(=O)c3ccc(C)cc3)CC2)cc1 | 10% | ? | -2% | 15µM* | 14
COc1ccccc1CC(=O)Nc1ccc2nc(Nc3cccc(C(F)(F)F)c3)cc(C)c2c1 | · | 7.3µM* | · | 5.8µM* | ·
COc1ccc(CCNC(=O)C2CCN(c3ccc(N4CCOCC4)nn3)CC2)c(OC)c1 | 0% | -3% | 0% | 10% | -9
CCC(=O)Nc1ccc(NC(=O)CSc2nnc(-c3ccco3)n2CC)cc1 | 11% | 0% | 2% | -15% | 7
O=C(N/N=C/c1c[nH]c2ccccc12)c1ccc(Cl)cc1 | 2% | -5% | -16% | -25% | -26
Cc1ccc(C)c(N(C)C(=O)c2coc(=O)c3ccccc23)c1 | 7% | ? | 2% | 23µM* | 1
CC1(C)CC2CC(C)(CN2C(=O)c2ccc([N+](=O)[O-])cc2)C1 (stereo not drawn) | 1% | 21µM* | -17% | ? | 0
CCc1sc(Nc2cccc(Cl)c2)nc1-c1cc2cccc(OC)c2oc1=O | · | ? | · | 16µM* | ·
O=C(NCc1ccc2c(c1)OCO2)OCc1ccccc1 | -2% | -5% | 4% | -19% | ?
COc1cc(C(=O)NCCCN2CCCC2=O)cc(Br)c1OCc1ccccc1 | -4%[9.24 µM] | ? | 2% | 18µM* | 6
Cc1ccc(NC(=O)c2cc(NC(=O)c3ccco3)ccc2N2CCCCC2)cc1 | -28% | ? | ? | ? | 6
CCC(=O)OC1=C(C(C)=O)N(Cc2ccccc2)S(=O)(=O)c2ccccc21 | · | 18µM* | · | ? | ·
COc1ccc(C)cc1NCc1nnc2n1CCCCC2 | · | -21% | · | 9% | ·
Cc1cccc(NC(=O)CSc2nc3ccccc3nc2N2CCCC2)c1 | -27% | ? | ? | ? | ?
O=C(c1cccc(N2CCCC2=O)c1)N1CCN(c2cccc(Cl)c2)CC1 | ? | ? | 13µM* | 3.3µM* | 4
COc1ccc(C(=O)Nc2cccc(C(=O)NCc3ccco3)c2)cc1 | ? | ? | ? | ? | -18
CCOC(=O)c1c(N2C(=O)C=CC2=O)sc(C)c1C | 4µM* | 1.2µM* | 5µM* | 2.6µM* | -96*
Cc1cccc(C(=O)NCc2nnc(SCC(=O)Nc3nncs3)n2C)c1 | 1% | 0% | -9% | -4% | -10
CCOc1ccc(-n2c(O)cc(=O)[nH]c2=O)cc1 | -2% | 9% | 1% | 2% | -3
COCCNC(=O)c1c(N)n(CCC2=CCCCC2)c2nc3ccccc3nc12 | -1% | ? | 0% | 26µM* | -72*
SMILES | HT1080NT lethal | TDP1 cell CPT | HT1080 IDH1KD tx | DT40 TDP1 no CPT | IL1B secr inh
Cc1ccc(C(=O)NCCn2ccc3ccccc32)cc1[N+](=O)[O-] | -25% | 13µM* | -25% | 8.2µM* | ?
COc1ccccc1N=Cc1c(C)[nH]n(-c2ccc(C)cc2C)c1=O | 1% | 8% | 11% | -9% | 22
CCCC(C(=O)NC1CCCC1)N(CC1CCCO1)C(=O)CNS(=O)(=O)c1ccc(F)cc1 (stereo not drawn) | 4% | 2% | 3% | -21% | -3
COc1ccc(S(=O)(=O)Nc2ccc3c(c2)C(=O)N([C@H](C)CO)C[C@H](C)[C@@H](CN(C)S(=O)(=O)c2ccccc2)O3)cc1 | 0% | 21µM* | -3% | ? | -14
CCC(=O)Nc1ccc(-c2nc3ncccc3o2)cc1C | · | 1% | · | -4% | ·
COc1cc(C(=O)Nc2ccc(C(=O)c3ccncc3)cc2)cc(OC)c1OC | ? | 15µM* | ? | 23µM* | -15
Cc1ccc2nc(Cl)c3cc(C(=O)N(CCN(C)C)Cc4ccco4)sc3c2c1 | ? | -109% | 23µM* | ? | ·
COc1ccc2c(c1)C1=NN(/C(C)=C\C(C)=O)C(c3ccccc3)C1CC2 (stereo not drawn) | -25% | 18µM* | -21% | ? | 23
Cc1cc(N2CCN(C)CC2)nc2ccc(NC(=S)N3CCN(c4cccc(Cl)c4)CC3)cc12 | -1% | 1.8µM* | -9% | 2.6µM* | 19
Cc1ccc(S(=O)(=O)N2CCC(C(=O)NCc3ccccc3Cl)CC2)cc1 | -9% | ? | -3% | ? | -12
S=C(NCCc1ccccc1)Nc1ccc(Cl)cc1 | -13% | 21µM* | -22% | 4.6µM* | 0
CC[C@]12c3[nH]c4ccc(OC)cc4c3CCN1C(=O)C(CC(=O)NCC13CC4CC(CC(C4)C1)C3)C[C@@H]2C(=O)N1CCN(C(=O)C2CC2)CC1 (stereo partly drawn) | -12% | ? | -13% | ? | -26
COc1ccccc1C1CN(CCNC(=O)c2ccc3c(c2)OCCO3)Cc2ccccc2O1 (stereo not drawn) | · | 12%[9.04 µM] | · | ? | ·
Cc1cc(NC(=O)c2ccc3[nH]c(C)c(C)c3c2)ccn1 | -23% | 21µM* | ? | 26µM* | -58*
COc1ccc(CC(=O)Nc2cccc3ccccc23)cc1OC | 0% | ? | -8% | ? | 2
Cc1cccc(C)c1NC(=O)C(c1ccccc1)N1CCN(c2ccc(F)cc2)CC1 (stereo not drawn) | 5% | ? | 5% | -23% | 7
Cn1nccc1C(=O)NC1CCCc2c1cnn2-c1ccc(C(C)(C)C)cc1 (stereo not drawn) | 1.3µM* | 2.9µM* | 1.3µM* | 2.9µM* | -3
CCOC(=O)c1cc(NC(=O)c2ccco2)ccc1N1CCOCC1 | -13% | 2% | -7% | -10% | 16
Cc1ccc(C(=O)Nc2nnc(S(=O)(=O)N3CCCc4ccccc43)s2)cc1 | · | -11% | · | 15% | ·
